Laboratory results published in article PMC7862700, “An all-to-all approach to the identification of sequence-specific readers for epigenetic DNA modifications on cytosine”.

Assays:
Assay in all cases: DAPPL (digital affinity profiling via proximity ligation, sequencing); 10 mM Tris-HCl pH 7.5, 50 mM NaCl, 1 mM DTT, 4% glycerol, room temperature, 30 min; GST-TFs on glutathione beads, 16-mer random dsDNA library, 0.1% formaldehyde crosslink after washing; high values mean tight binding
Details in all cases: protein: recombinant; tags: N-terminal GST; dsDNA, one strand shown
FLI1 = target: T1, FLI1 (Homo sapiens, UniProt Q01543 1-452)
T1 sequence: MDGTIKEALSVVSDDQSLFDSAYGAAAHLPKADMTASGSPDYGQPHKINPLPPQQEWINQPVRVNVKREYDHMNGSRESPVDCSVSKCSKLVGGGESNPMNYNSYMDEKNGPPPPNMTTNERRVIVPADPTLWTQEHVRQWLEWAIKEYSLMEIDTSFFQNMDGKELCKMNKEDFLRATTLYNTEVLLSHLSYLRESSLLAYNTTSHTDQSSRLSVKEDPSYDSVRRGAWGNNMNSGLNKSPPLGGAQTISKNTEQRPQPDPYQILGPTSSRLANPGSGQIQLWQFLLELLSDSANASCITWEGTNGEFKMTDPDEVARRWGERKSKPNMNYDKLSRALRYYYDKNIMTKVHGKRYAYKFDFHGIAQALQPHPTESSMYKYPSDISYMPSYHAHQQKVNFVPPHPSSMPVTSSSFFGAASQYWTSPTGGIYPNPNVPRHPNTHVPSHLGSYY
Procedure, shortened: (§1)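 Human transcription factors fused to GST were expressed in yeast, captured on glutathione beads, given DNA barcodes and pooled with a GST-only negative control. Pools were incubated with 200 nmole of a 16-mer random double-stranded DNA library in Tris/NaCl/DTT/glycerol buffer at room temperature for 30 min. They were then washed, crosslinked with 0.1% formaldehyde, proximity-ligated (BsaI/T4 ligase, 1 h, 37 °C), PCR-amplified and sequenced on an Illumina NextSeq500. Binding signal is each 6-mer's read frequency for a factor divided by its frequency for the GST control.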

ELK1 = target: T2, ELK1 (Homo sapiens, UniProt P19419 1-428)
T2 sequence: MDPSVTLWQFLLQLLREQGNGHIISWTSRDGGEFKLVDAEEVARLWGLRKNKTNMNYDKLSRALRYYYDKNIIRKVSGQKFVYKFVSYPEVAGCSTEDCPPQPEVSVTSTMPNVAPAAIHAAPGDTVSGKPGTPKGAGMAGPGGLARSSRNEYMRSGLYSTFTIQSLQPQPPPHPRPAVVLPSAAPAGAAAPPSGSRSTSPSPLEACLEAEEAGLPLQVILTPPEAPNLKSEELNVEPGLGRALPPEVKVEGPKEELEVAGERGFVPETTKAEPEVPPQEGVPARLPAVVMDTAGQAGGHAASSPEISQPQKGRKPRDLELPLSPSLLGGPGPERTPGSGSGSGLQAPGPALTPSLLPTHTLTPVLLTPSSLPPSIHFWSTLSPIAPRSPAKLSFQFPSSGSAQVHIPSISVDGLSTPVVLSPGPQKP
Procedure, shortened: as §1

GABPA = target: T3, GABPA (Homo sapiens, UniProt Q06546 1-454)
T3 sequence: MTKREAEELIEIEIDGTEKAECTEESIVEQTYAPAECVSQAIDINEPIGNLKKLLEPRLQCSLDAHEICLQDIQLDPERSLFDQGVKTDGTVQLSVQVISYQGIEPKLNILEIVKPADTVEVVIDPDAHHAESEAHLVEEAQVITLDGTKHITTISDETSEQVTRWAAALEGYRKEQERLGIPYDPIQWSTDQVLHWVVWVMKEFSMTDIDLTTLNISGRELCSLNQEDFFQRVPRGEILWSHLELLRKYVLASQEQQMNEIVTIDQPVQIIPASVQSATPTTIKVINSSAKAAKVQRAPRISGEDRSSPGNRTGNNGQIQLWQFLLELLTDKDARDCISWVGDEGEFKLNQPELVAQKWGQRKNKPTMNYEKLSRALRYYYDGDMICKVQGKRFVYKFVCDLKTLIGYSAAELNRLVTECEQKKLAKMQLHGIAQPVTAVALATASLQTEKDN
Procedure, shortened: as §1

ERG = target: T4, ERG (Homo sapiens, UniProt P11308 1-479)
T4 sequence: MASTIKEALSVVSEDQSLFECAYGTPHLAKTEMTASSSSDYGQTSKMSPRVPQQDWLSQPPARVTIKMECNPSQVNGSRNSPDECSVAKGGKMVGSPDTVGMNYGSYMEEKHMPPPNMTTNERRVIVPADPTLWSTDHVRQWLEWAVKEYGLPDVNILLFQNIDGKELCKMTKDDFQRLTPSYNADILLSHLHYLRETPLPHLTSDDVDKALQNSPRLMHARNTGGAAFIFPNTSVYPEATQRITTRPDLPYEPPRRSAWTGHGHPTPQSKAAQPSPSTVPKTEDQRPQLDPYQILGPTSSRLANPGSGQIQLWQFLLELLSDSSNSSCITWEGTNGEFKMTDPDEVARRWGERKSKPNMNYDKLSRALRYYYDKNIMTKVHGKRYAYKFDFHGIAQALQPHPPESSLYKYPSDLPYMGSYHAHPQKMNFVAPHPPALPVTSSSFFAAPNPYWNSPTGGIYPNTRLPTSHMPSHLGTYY
Procedure, shortened: as §1

ELF1 = ELF1 (Homo sapiens, UniProt P32519 1-619)
Sequence of ELF1 (P32519 whole entry): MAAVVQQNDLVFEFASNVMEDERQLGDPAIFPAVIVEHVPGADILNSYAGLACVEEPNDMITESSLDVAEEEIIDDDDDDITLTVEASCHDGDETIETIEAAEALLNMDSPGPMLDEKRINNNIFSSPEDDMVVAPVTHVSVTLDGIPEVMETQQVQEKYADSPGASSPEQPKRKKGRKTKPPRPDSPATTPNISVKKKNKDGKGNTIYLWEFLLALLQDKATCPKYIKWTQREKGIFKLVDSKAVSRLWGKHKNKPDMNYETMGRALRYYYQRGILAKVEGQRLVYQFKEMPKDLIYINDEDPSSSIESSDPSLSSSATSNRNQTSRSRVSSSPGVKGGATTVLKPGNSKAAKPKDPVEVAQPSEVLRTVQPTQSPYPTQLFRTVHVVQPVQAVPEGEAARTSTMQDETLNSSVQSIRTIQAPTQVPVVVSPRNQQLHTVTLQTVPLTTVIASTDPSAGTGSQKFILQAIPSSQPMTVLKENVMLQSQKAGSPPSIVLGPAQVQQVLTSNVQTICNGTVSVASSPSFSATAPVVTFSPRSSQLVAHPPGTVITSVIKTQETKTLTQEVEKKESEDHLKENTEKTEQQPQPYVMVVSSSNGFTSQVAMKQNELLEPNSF
Procedure, shortened: as §1

EHF = target: T5, EHF (Homo sapiens, UniProt Q9NZC4 1-300)
T5 sequence: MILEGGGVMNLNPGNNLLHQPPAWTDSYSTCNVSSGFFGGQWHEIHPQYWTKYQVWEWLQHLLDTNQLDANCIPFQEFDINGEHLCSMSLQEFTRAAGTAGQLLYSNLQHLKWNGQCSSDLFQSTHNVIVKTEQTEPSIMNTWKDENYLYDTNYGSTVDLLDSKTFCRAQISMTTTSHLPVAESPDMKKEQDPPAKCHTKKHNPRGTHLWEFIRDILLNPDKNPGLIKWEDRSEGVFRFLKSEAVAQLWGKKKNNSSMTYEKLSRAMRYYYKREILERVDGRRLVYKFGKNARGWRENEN
Procedure, shortened: as §1

SPIB = SPIB (Homo sapiens, UniProt Q01892 1-262)
Sequence of SPIB (Q01892 whole entry): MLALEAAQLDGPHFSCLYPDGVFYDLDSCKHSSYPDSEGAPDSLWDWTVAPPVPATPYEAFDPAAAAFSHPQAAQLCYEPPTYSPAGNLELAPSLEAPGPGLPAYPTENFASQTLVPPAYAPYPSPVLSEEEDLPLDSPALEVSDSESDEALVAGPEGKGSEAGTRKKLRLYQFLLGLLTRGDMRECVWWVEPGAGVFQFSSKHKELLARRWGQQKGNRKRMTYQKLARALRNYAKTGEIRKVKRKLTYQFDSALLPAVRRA
Procedure, shortened: as §1

ELK3 = target: T6, ELK3 (Homo sapiens, UniProt P41970 1-407)
T6 sequence: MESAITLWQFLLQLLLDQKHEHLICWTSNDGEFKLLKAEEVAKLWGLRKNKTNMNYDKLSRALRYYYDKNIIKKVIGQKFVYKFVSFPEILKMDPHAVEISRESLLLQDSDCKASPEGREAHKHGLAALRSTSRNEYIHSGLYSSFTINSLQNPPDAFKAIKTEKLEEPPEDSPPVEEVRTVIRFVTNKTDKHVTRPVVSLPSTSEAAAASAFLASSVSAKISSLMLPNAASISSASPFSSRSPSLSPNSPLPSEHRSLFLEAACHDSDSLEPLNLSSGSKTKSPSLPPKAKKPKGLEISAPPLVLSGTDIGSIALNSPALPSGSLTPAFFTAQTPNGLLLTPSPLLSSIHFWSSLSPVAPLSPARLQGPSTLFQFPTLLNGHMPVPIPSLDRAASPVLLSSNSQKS
Procedure, shortened: as §1

SPIC = target: T7, SPIC (Homo sapiens, UniProt Q8N5J4 1-248)
T7 sequence: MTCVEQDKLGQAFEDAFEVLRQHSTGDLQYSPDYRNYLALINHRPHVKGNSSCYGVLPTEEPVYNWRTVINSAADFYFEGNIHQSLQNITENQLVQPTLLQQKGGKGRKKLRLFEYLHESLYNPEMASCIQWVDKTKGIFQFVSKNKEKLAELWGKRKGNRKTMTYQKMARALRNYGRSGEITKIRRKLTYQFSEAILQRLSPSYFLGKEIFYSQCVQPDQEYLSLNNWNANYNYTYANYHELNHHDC
Procedure, shortened: as §1

ELF4 = ELF4 (Homo sapiens, UniProt Q99607 1-663)
Sequence of ELF4 (Q99607 whole entry): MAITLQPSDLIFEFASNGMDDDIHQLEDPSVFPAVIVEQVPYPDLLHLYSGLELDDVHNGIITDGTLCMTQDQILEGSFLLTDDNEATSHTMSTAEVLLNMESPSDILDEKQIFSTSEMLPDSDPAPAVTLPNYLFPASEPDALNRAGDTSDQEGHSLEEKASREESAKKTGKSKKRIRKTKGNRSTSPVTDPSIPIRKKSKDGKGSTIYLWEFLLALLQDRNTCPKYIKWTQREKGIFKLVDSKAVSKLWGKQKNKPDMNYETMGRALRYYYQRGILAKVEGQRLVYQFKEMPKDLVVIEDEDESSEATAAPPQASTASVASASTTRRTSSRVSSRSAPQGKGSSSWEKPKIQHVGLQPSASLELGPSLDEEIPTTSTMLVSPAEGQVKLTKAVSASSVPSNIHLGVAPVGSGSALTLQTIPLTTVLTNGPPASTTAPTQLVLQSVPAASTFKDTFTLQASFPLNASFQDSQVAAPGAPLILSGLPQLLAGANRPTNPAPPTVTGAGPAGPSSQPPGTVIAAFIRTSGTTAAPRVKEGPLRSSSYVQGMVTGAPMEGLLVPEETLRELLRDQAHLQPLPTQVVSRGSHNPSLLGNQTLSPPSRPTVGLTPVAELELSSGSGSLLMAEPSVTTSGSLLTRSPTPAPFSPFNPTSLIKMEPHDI
Procedure, shortened: as §1

ELK4 = target: T8, ELK4 (Homo sapiens, UniProt P28324-2 1-405)
T8 sequence: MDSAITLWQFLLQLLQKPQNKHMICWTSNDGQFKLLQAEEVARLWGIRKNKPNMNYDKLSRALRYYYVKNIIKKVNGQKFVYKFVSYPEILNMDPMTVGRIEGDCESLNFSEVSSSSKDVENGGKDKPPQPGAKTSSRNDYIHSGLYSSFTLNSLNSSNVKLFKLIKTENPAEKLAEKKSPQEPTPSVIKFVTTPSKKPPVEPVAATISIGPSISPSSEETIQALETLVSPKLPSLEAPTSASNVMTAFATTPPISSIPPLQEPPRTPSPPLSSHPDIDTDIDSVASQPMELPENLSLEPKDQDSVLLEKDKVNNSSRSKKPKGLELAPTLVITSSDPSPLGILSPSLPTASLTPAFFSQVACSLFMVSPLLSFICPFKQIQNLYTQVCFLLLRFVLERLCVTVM
Procedure, shortened: as §1

ETV2 = target: T9, ETV2 (Homo sapiens, UniProt O00321 1-342)
T9 sequence: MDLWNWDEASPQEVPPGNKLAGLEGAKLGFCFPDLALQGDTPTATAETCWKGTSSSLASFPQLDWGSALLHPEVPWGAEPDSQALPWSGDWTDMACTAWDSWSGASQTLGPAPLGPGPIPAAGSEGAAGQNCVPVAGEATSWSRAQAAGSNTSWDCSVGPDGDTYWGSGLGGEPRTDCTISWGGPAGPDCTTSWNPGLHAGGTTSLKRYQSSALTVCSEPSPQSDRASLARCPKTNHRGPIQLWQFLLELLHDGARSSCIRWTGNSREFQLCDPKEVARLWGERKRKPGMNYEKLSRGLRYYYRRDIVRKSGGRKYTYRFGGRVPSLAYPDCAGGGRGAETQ
Procedure, shortened: as §1

ELF3 = target: T10, ELF3 (Homo sapiens, UniProt P78545 1-371)
T10 sequence: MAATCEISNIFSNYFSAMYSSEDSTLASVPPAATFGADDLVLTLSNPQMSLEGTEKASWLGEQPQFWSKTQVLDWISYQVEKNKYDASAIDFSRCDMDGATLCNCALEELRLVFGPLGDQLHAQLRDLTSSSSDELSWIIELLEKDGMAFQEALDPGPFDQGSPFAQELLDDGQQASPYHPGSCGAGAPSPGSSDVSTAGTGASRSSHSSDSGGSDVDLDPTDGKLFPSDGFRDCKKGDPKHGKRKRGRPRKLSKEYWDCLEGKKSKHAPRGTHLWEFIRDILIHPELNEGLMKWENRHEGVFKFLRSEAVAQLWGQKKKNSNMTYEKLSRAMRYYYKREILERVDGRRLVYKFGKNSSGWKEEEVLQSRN
Procedure, shortened: as §1

ETV1 = ETV1 (Homo sapiens, UniProt P50549 1-477)
Sequence of ETV1 (P50549 whole entry): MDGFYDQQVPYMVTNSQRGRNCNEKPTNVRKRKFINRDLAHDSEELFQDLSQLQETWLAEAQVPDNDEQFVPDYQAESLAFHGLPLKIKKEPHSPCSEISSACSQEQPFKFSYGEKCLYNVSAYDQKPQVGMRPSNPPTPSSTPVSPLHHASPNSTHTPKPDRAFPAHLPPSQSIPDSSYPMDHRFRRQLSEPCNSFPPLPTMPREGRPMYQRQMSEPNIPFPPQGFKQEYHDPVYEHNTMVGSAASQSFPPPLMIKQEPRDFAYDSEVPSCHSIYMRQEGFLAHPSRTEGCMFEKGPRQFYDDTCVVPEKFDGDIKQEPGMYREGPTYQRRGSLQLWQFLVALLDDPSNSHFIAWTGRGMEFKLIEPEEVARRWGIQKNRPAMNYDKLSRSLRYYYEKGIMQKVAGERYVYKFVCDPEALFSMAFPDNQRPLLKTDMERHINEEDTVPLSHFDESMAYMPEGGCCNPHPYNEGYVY
Procedure, shortened: as §1

ERF = target: T11, ERF (Homo sapiens, UniProt P50548 1-548)
T11 sequence: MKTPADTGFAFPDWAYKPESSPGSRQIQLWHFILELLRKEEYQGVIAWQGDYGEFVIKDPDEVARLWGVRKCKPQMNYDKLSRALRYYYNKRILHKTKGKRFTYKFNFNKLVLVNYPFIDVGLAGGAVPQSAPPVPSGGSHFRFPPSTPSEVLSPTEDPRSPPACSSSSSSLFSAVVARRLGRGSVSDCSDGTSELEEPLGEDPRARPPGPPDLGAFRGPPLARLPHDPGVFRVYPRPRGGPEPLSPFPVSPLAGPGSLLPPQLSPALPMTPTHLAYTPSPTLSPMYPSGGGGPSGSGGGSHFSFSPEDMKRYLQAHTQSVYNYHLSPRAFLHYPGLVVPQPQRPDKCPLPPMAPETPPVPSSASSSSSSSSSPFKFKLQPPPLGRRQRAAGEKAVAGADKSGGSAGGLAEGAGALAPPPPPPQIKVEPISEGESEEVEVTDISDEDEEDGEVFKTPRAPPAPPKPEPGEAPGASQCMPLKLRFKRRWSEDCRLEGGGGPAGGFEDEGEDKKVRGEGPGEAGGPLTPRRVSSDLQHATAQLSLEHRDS
Procedure, shortened: as §1

ETV7 = target: T12, ETV7 (Homo sapiens, UniProt Q9Y603 1-341)
T12 sequence: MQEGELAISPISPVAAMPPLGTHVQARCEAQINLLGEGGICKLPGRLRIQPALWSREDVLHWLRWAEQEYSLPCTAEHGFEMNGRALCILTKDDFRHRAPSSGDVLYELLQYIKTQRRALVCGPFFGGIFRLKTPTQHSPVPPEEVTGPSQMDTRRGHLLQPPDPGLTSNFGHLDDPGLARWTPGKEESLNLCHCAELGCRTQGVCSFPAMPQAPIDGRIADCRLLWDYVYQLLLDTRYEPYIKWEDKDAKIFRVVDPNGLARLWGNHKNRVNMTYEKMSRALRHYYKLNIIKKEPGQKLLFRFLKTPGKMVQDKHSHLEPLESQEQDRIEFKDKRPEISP
Procedure, shortened: as §1

ETV3 = target: T13, ETV3 (Homo sapiens, UniProt P41162-2 1-143)
T13 sequence: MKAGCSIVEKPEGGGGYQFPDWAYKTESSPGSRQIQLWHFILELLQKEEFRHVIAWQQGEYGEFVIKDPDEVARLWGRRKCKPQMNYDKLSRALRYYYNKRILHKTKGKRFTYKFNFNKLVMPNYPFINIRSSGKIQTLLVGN
Procedure, shortened: as §1

ETV6 = ETV6 (Homo sapiens, UniProt P41212 1-452)
Sequence of ETV6 (P41212 whole entry): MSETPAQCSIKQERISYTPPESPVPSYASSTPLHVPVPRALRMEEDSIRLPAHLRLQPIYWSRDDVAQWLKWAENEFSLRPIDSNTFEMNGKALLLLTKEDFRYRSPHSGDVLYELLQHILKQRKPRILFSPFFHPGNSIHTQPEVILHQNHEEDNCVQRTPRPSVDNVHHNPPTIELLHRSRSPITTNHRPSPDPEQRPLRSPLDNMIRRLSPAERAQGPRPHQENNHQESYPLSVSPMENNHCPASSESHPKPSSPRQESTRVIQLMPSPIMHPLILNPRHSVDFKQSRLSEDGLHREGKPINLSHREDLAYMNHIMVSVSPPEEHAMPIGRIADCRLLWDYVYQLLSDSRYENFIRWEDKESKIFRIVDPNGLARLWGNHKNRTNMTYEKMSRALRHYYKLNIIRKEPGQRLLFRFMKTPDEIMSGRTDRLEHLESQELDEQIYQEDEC
Procedure, shortened: as §1

GCACCT was tested, and the binding signal (FLI1) was 1.07 fold enrichment (6-mer frequency, TF over GST control), the binding signal (ELK1) was 1.01 fold enrichment (6-mer frequency, TF over GST control) and the binding signal (GABPA) was 1.12 fold enrichment (6-mer frequency, TF over GST control). For the same sequence, the binding signal (ERG) was 1.07 fold enrichment (6-mer frequency, TF over GST control), the binding signal (ELF1) was 1.16 fold enrichment (6-mer frequency, TF over GST control) and the binding signal (EHF) was 1.18 fold enrichment (6-mer frequency, TF over GST control). The binding signal (SPIB) was 1.13 fold enrichment (6-mer frequency, TF over GST control), the binding signal (ELK3) was 1.05 fold enrichment (6-mer frequency, TF over GST control) and the binding signal (SPIC) was 1 fold enrichment (6-mer frequency, TF over GST control). For the same sequence, the binding signal (ELF4) was 1.13 fold enrichment (6-mer frequency, TF over GST control), the binding signal (ELK4) was 1.16 fold enrichment (6-mer frequency, TF over GST control) and the binding signal (ETV2) was 1.25 fold enrichment (6-mer frequency, TF over GST control). The binding signal (ELF3) was 1.06 fold enrichment (6-mer frequency, TF over GST control), the binding signal (ETV1) was 1.1 fold enrichment (6-mer frequency, TF over GST control) and the binding signal (ERF) was 1.29 fold enrichment (6-mer frequency, TF over GST control). The binding signal (ETV7) was 1.11 fold enrichment (6-mer frequency, TF over GST control), the binding signal (ETV3) was 1.13 fold enrichment (6-mer frequency, TF over GST control) and the binding signal (ETV6) was 1.12 fold enrichment (6-mer frequency, TF over GST control).
